In all, about 110,000 compounds were measured (“z-score”: median about -0.1, highest 2% from about 2 on). Many of the other results were omitted from the sample, so the highest values are more common in it than they were. Active and inactive are the calls of the source.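 Rule for the calls: active = z-score in the third read window above 3 or below -3; inactive = the rest.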

We go through 114 compounds from PubChem BioAssay AID488969 (Vanderbilt High Throughput Screening Facility, 2010).

Chain of Metabotropic glutamate receptor 8 (Rattus norvegicus) (P70579 whole entry, looked up): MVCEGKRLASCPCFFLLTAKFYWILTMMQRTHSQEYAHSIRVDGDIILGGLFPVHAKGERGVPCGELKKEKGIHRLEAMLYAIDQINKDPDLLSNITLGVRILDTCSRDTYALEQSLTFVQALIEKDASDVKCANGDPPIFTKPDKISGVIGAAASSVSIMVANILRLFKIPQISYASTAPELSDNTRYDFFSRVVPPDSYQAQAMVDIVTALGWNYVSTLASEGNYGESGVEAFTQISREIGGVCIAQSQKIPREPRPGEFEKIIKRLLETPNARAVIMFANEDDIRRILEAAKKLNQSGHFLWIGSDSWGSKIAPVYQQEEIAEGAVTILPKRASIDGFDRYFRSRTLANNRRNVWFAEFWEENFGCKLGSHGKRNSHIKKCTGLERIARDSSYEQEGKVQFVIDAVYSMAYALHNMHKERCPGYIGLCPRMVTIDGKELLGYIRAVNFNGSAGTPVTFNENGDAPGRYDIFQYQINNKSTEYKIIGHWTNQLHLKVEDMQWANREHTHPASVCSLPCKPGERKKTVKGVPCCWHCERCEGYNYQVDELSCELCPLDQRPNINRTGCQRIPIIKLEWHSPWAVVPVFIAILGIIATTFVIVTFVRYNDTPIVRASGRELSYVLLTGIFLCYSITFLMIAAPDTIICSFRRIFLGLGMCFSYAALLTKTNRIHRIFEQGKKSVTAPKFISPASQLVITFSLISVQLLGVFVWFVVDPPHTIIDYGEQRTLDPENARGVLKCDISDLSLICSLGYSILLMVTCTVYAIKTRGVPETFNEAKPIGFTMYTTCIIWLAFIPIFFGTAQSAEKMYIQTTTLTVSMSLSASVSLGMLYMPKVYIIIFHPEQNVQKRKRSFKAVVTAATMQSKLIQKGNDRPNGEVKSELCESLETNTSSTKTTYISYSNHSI

The assay addresses Metabotropic glutamate receptor 8 (Rattus norvegicus) (UniProt P70579). In words: rat mGluR8 modulators via GIRK flux, primary screen, cell-based, thallium flux, HTS (AID 488969). As to conditions: HEK293 rat mGluR8, GIRK (G protein-gated inwardly rectifying potassium channel) thallium flux, FluoZin2; at 10 µM; stronger effect = higher value; submaximal glutamate (EC20) added with thallium.
`O=C(CSc1nc(C2CCCCC2)nc2ccccc12)NCc1ccc2c(c1)OCO2` registered a z-score of -1.07.

Turning to `COc1cc(C(C)=O)ccc1COc1ccc(C(=O)OCC(=O)NC(C)(C)C)cc1OC`, the z-score amounted to -0.573.

Consider `CCn1c(=O)n(CC)c2cc(S(N)(=O)=O)c(C)cc21`, for which the z-score was 0.381.

As to `CC(NC(=O)C1CCC1)c1ccc(Br)cc1` (centres undefined), the z-score amounted to -0.264.

On to `CCn1c(=O)c(-c2ccccc2)c(O)c2ccccc21`, for which the z-score came out at 1.28.

As to `COc1ccc(CCNC(=O)C2CC(=O)N(c3ccccc3)C2)cc1OC` (centres undefined), the z-score was 0.172.

As to `COc1ccc(-c2nnc(SC(C)C(=O)NNC(=O)c3ccc(C)cc3)o2)cc1` (centres undefined), the z-score is 2.1.

Take `COC(=O)N/N=C\c1c(C)nn(-c2ccccc2)c1Cl`: the z-score was -0.389.

In the case of `COc1ccccc1/C=C/C(=O)NC(=S)NC(C)C`, the z-score is 0.776.

With `C=CCNC(=O)c1ccc(-c2nc(-c3ccccc3)cs2)cc1`, the z-score is 0.133.

In turn, `O=C(COc1ccccc1)Nc1nnc(-c2ccccc2)o1` registered a z-score of -0.421.

Compound `Cn1c(=O)[nH]c(=O)c2c1nc(Br)n2CCCSc1nc2ccccc2o1` showed a z-score of -0.621.

For `CC(C)(C)NC(=O)C(c1ccncc1)N(C(=O)c1csnn1)c1ccccc1` (centres undefined), the z-score was 6.21 (active).

Consider `O=C(Nc1ccccc1)N1CCc2ccccc21`, for which the z-score turned out to be -0.39.

Consider `COC(=O)CNC(=O)CN1C(=O)N(c2ccc(Cl)cc2)C(N(O)C(=O)Nc2ccc(Cl)cc2)C1(C)C` (centres undefined), for which the z-score was 0.0314.

Take `COc1cccc(CN(C)CC(=O)NC(=O)NCc2ccccc2)c1`: the z-score is 0.16.

Compound `Cc1ccc(-n2nc3c(Cl)nnc(C)c3c2C)cc1` came in with a z-score of 0.701.

The compound `O=C(CSc1nc(-c2ccccc2)cc(C(F)(F)F)n1)NCCN1CCOCC1` showed a z-score of 2.92.

`CCOC(=O)c1nnc(-c2ccccc2)nc1Oc1ccccc1Cl` returned a z-score of -0.346.

For the compound `CCN(CC)CCNC(=O)c1ccc(Cl)c(S(=O)(=O)Nc2ccccc2OC)c1`, the z-score was 0.323.

For the compound `CCNc1nnc(-c2ccc(C)cc2)o1`, the z-score worked out at 2.74.

On to `CCC(=O)Nc1nc2ccc3nc(C)sc3c2s1`, for which the z-score was 3.6 (active).

Compound `COC(=O)c1cc(OC)c(OC)cc1NC(=O)c1ccc(C)o1` came in with a z-score of -0.653.

`CCOc1ccc(NC(=O)CN2CCN(CC(=O)Nc3ccc(F)c(F)c3)CC2)cc1` showed a z-score of -0.0841.

In the case of `Fc1ccc(NC(=S)Nc2ccc(F)c(Cl)c2)cc1Cl`, the z-score is -0.0109.

The compound `O=C(NC(=S)N(CCc1ccccc1)CCc1ccccc1)c1ccco1` showed a z-score of -1.87.

Consider `c1ccc2c(c1)CCCN2c1nc2ccccc2n2cnnc12`, for which the z-score is -0.203.

The compound `CCOC(=O)c1[nH]c(C)c(C(=O)NC2CCCC2)c1C` gave a z-score of -0.06.

As for `Cc1cc(C)cc(SCc2noc(C(=O)NCC3CCCO3)c2C(=O)O)c1` (centres undefined), the z-score was -0.238.

Compound `CC(C)CCn1c(CN2CCN(Cc3ccccc3)CC2)nc2c1c(=O)n(C)c(=O)n2C` showed a z-score of 0.709.

The compound `COc1ccc(C(=O)N2N=C(c3cccc(OC)c3)CC2(O)C(F)(F)F)cc1` (centres undefined) showed a z-score of 0.326.

Compound `O=C(Nc1cccc(Cl)c1)Nc1ccc(Cl)cn1` displayed a z-score of 0.563.

Consider `Cc1cc(NC(=O)c2ccc3c(c2)C(=O)N(C2CCCCC2)C3=O)no1`, for which the z-score turned out to be 0.19.

`Cc1cccc(NC(=O)c2ccoc2C)n1` showed a z-score of 2.35.

With `Cc1ccc(SCCC(=O)Nc2ccc(Br)c(C)c2)cc1`, the z-score worked out at -0.0218.

In the case of `Cc1ccc(C2C(/C=C3/SC(=S)NC3=O)=C(c3cccs3)Oc3ccccc32)cc1` (centres undefined), the z-score is 2.55.

Compound `Cc1ccc(NC(=O)N2CCC(C(N)=O)CC2)cc1` showed a z-score of 0.0373.

As to `CCNC(=S)N/N=C1\CCCCc2ccccc21`, the z-score was 1.57.

`O=C(CCn1nc(-c2ccccc2)c2ccccc2c1=O)NCC1CCCO1` (centres undefined): the z-score is -0.116.

With `COc1cc(OC)c(-c2cc(C(=O)O)ccc2OC)c(OC)c1`, the z-score is -0.305.

Take `O=C(Nc1nnc(-c2ccc3c(c2)CCCC3)o1)c1ccccc1Cl`: the z-score was 5.26 (active).

With `CC(C)n1c2ccccc2c2cc([N+](=O)[O-])ccc21`, the z-score was found to be -0.11.

Compound `CC1(C)C2CC=C(/C=N/NC(=O)c3ccc(O)cc3)C1C2` (centres undefined) had a z-score of -0.0642.

Compound `Cc1cccc(NS(=O)(=O)c2cc(C(=O)N3CCc4ccccc4C3)ccc2Cl)c1C` came in with a z-score of -0.467.

As to `Cc1ccccc1N1C(=O)C(Oc2ccc(Cl)cc2)C1CNC(C)(C)C` (centres undefined), the z-score was 0.46.

For the compound `COc1ccc(CNC(=O)CSCc2cccc(Cl)c2)cc1`, the z-score was -0.235.

As for `CCOc1ccc2nc(/N=C/c3nc(-c4ccc(Br)cc4)oc3O)sc2c1`, the z-score is 0.754.

On to `O=C(O)CCC(=O)NC1CCCCC1NC(=O)CCC(=O)O` (centres undefined), for which the z-score is 2.2.

On to `Cc1ccc(N2C(N)=NC(N)=NC23CCCC3)c(C)c1`, for which the z-score was 0.0847.

Take `O=C(c1ccco1)N1CCCC(c2ccccc2)C1` (centres undefined): the z-score is -0.388.

On to `CCN(CC)S(=O)(=O)c1cccc(-c2nnc(SC(C)C(N)=O)n2CCc2ccccc2)c1` (centres undefined), for which the z-score is -0.152.

In turn, `CCOc1ccc2c(c1)C(C)=CC(C)(C)N2C(=O)Nc1ccccc1F` came in with a z-score of -0.0976.

Take `CCOc1ccc(-n2nnnc2SCC(=O)N2CCOCC2)cc1`: the z-score is -0.126.

Turning to `CC1CCN(C(=O)C2CCN(S(=O)(=O)c3cccnc3)CC2)CC1`, the z-score came out at 2.03.

On to `CCOC(=O)C1=C(C)N(C)C(=O)NC1c1cc2c(cc1Br)OCO2` (centres undefined), for which the z-score amounted to 1.61.

The compound `CC(=O)N1CCN(S(=O)(=O)c2cccc(C(=O)NC3CCCc4ccccc43)c2)CC1` (centres undefined) gave a z-score of 0.0317.

As to `Cn1c(=O)oc2cc(S(=O)(=O)NC3CCN(Cc4ccccc4)CC3)ccc21`, the z-score is -0.316.

Consider `Cc1ccccc1Nc1nnc(C)c(=O)n1N`, for which the z-score is 0.0745.

Compound `Cc1cccc(NC(=O)CSc2nc(N)cc(N)n2)c1` had a z-score of -0.298.

Compound `COc1ccc(CS(=O)(=O)/C(Cl)=C(/Cl)C(=O)Nc2ccc(OC)nc2)cc1` displayed a z-score of -0.34.

Take `Cc1cc(NC(=O)CSc2nc(C3CC3)nc3sc4c(c23)CCC(C)C4)no1` (centres undefined): the z-score was found to be 0.482.

The compound `CCOCCCNCC(=O)NC1(C)C2CCC(C2)C1(C)C` (centres undefined) yielded a z-score of -0.581.

Take `O=C(Cn1nnc(-c2ccccc2)n1)OCc1csc(-c2ccccc2)n1`: the z-score was -0.49.

Regarding `Cc1cc(C(=O)NCc2cc(C)n(C)n2)sc1-c1ccccc1`, the z-score was -0.62.

For `Cc1ccc(S(=O)(=O)Nc2nc3ccccc3s2)cc1`, the z-score was -0.644.

`CC(/C=N/NC(=O)c1cc(-c2ccc(Cl)cc2)nc2ccccc12)=C\c1ccco1` came in with a z-score of 0.0726.

Compound `O=C(NCC1CCCO1)c1sc2ccccc2c1Cl` (centres undefined) gave a z-score of -0.467.

As for `CC(=O)Oc1ccc(N(C(C)=O)S(=O)(=O)c2cccs2)cc1`, the z-score was -0.202.

In turn, `Nc1sccc1C(=O)c1ccc(Cl)cc1` gave a z-score of -0.434.

Compound `CCC/C(=N\NC(=O)c1ccccc1C)c1ccccc1` showed a z-score of -0.166.

As for `COc1ccc(NC(=S)Nc2ccc3nc(C)c(C)nc3c2)cc1`, the z-score came out at -0.104.

Compound `CCOc1cc(CNCCSc2nnnn2C)cc(Br)c1OCc1ccc(F)cc1` displayed a z-score of 0.297.

`CCOC(=O)N1CCN(Cc2nc(N)nc(Nc3ccc(OCC)cc3)n2)CC1` registered a z-score of -0.27.

Compound `COc1ccccc1NC(=S)NCCc1ccccc1` displayed a z-score of -0.188.

With `Cn1ncc2c(NCc3ccccc3)ncnc21`, the z-score stood at -0.129.

In turn, `COc1cc2nc(-c3cccs3)oc(=O)c2cc1OC` had a z-score of -0.693.

In the case of `NC(=O)C1CCCN(C(=O)Nc2cccc3ccccc23)C1` (centres undefined), the z-score stood at 0.107.

On to `O=C(Cc1cccs1)Nc1nnc(Cc2ccccc2)s1`, for which the z-score stood at -0.0843.

With `COc1cc(CNCC(C)C)cc(Br)c1OCC(=O)Nc1ccccc1`, the z-score was found to be 2.21.

`CCOC(=O)c1sc(C)c2c(=O)n(CC)nnc12` displayed a z-score of 0.154.

Compound `CCCCN(Cc1ccccc1)S(=O)(=O)c1cc(Br)cc2c1N(C(C)=O)C(C)C2` (centres undefined) came in with a z-score of 2.82.

Take `Cc1c(NC(=O)CSc2ccc(Cl)cc2)cccc1-c1nc2ncccc2o1`: the z-score was -0.212.

On to `O=C(COc1ccc(Br)cc1Cl)NC(=S)N1CCc2ccccc21`, for which the z-score was found to be 2.28.

As to `CC1SCC(=O)N(CC(=O)NCc2ccccc2)C1=O` (centres undefined), the z-score was -0.233.

In the case of `COC(=O)c1ccccc1NC(=S)NC(NC(=O)c1ccco1)C(Cl)(Cl)Cl` (centres undefined), the z-score is 15.3 (active).

Take `COc1cccc(C(=O)/C=C/c2ccc(SC)cc2)c1`: the z-score was 0.0506.

For `Fc1ccc2nc(-c3ccccc3)nc(SCc3nnc(-c4ccccc4)o3)c2c1`, the z-score is 14.3 (active).

For `CCCCCCc1cc2cc(C(=O)NC)c(=N)oc2cc1O`, the z-score is 11.6 (active).

Turning to `CCCn1nc([N+](=O)[O-])c(C(C#N)c2nc3ccccc3s2)c(Cl)c1=O` (centres undefined), the z-score was determined as -2.49.

Turning to `Cc1cccc(NC(=O)CSc2nc3ccc(NC(=O)CSc4nnnn4-c4ccccc4)cc3s2)c1C`, the z-score is 0.181.

Consider `COc1ccc(NC(=S)NCc2ccco2)cc1`, for which the z-score is -0.0213.

For `CC(C)(C)C(=O)NC(=S)NNC(=O)c1sc2ccccc2c1Cl`, the z-score is 13.7 (active).

The compound `COc1cc(C(=O)NNC2=CC(=O)CC(C)(C)C2)cc(OC)c1OC` registered a z-score of -0.21.

`Cc1nc(NC(=O)COc2ccccc2)sc1C(=O)Nc1ccccc1` registered a z-score of -0.075.

On to `Cc1ccc([N+](=O)[O-])cc1NC(=S)NC(=O)c1ccco1`, for which the z-score is 7.69 (active).

As for `COc1ccc(/C=C/C(=O)Oc2ccc(/C=N\NC(=O)c3ccc(F)cc3)cc2)cc1`, the z-score was 0.18.

The compound `O=C(CNC(=O)c1ccccc1)NCC1COc2ccccc2O1` (centres undefined) returned a z-score of 0.11.

`CCCCNC(=S)N/N=C/C1=CCC2CC1C2(C)C` (centres undefined) yielded a z-score of 1.99.

For the compound `O=C(CSc1nc2nc3c(cc2c(=O)n1-c1ccccc1)CCCC3)Nc1ccccc1`, the z-score is -0.468.

Compound `CCCN1CCN(C(=O)c2cn(CC(C)C)c(=O)c3cc(OC)c(OC)cc23)CC1` had a z-score of -0.37.

As to `COc1ccccc1N1CCc2c(C)nc3c(OC)cccc3c21`, the z-score was -0.0829.

`CCn1c(SCC(=O)Nc2cccc(NC(C)=O)c2)nnc1C(C)C`: the z-score was -0.322.

As to `C=CCc1ccccc1OCC(O)CN1CCN(c2ccccc2F)CC1` (centres undefined), the z-score came out at 0.0351.

The compound `N#Cc1cccc(NC(=O)c2ccccc2C(=O)O)c1` displayed a z-score of -0.112.

Compound `CCc1ccc2c(c1)c(N=NC1=NC(=O)CS1)c(O)n2C` yielded a z-score of 2.09.

`COC(=O)CSc1n[nH]c(-c2ccncc2)n1` displayed a z-score of 0.0349.

For the compound `CCn1c(-c2ccc(C)cc2)n[nH]c1=S`, the z-score is -0.192.

Consider `c1ccc2c(Nc3nnc(-c4ccncc4)s3)cccc2c1`, for which the z-score was 4.07 (active).

Turning to `c1cncc(-c2nc3ccccc3[nH]2)c1`, the z-score was -0.186.

As to `Clc1cccc(CSc2nnc(-c3ccccn3)n2Cc2ccco2)c1`, the z-score was 3.12 (active).

On to `Cc1cc(Oc2ccc(C)c(Cl)c2)nc(SCC(=O)c2ccccc2)n1`, for which the z-score is -0.36.

`CCCCNC(=S)N/N=C/c1ccc(C)s1` returned a z-score of 1.81.

Regarding `CCOc1ccc(C(F)(F)F)cc1NC(=O)COc1ccc(C(F)(F)F)cc1[N+](=O)[O-]`, the z-score came to -0.107.

For the compound `CC(NC(=O)Cc1ccc(-c2ccccc2)cc1)c1ccccc1` (centres undefined), the z-score is -0.225.
